These results are taken from PubChem BioAssay.

For experiment [1], the system named is Plasmodium falciparum Sir2 (PF13_0152, Sir2A). Kind of experiment: Plasmodium falciparum Sir2A binding compounds – biochemical, small-molecule microarray, 635 nm fluorescence, primary screen (AID 1098).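 Also: score merges spot fluorescence intensity with its signal-to-noise ratio.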 To be noted: fluorescence 635 nm, higher = more signal.
The nature of experiment [2]: probe aDKK1 binding to arrayed compounds – biochemical, biotinylated probe, 635/667 nm fluorescence, primary screen (AID 1099).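 Also: score merges 667nm spot fluorescence with signal to noise across triplicate slides; reference of the scale not given here.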 The note with it: small-molecule microarray, higher = more signal.
Experiment [3] can be described thus: probe aCHRDL2 binding to arrayed compounds – biochemical, biotinylated probe, 635/667 nm fluorescence, primary screen (AID 1100). To be noted: small-molecule microarray, higher = more signal.
Experiment [4] is described as follows: change in splice reporter luminescence, either direction, cell-based, HEK293, spliceosome inhibition project, primary screen (AID 1101).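 Also: HEK293 cells carrying a splicing-competent luciferase reporter gene; test concentration not given here.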 The note with it: HEK293 splicing luciferase reporter, 24 h, higher = more signal, called active from +8 up or from −8 down. A general note: Reporter assays use an easily measured gene product as a stand-in for the process of interest.

Experiment [5] concerns the target Fibroblast growth factor 10 (Homo sapiens) (UniProt O15520). Kind of experiment: compounds binding fibroblast growth factor 10 – biochemical, small-molecule microarray, 635 nm fluorescence, primary screen (AID 1102). To be noted: FGF10 binding, fluorescence 635 nm, higher = more signal.
The test system of experiment [6] is glycogen synthase kinase-3 (GSK3A per assay name; protocol says GSK3B). Kind of experiment: compounds binding glycogen synthase kinase-3 – biochemical, small-molecule microarray, 635 nm fluorescence, GSK3A, primary screen (AID 1103). Also: the record names both GSK3A and GSK3B. The note with it: fluorescence 635 nm, higher = more signal.
In experiment [7] the target is Epidermal growth factor receptor (Homo sapiens) (UniProt P00533). Kind of experiment: compounds binding epidermal growth factor receptor – biochemical, small-molecule microarray, 635 nm fluorescence, primary screen (AID 1104).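 Also: score merges 667 nm emission intensity with spot signal to noise over triplicate slides.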 The note with it: EGFR binding, higher = more signal.
The target in experiment [8] is Follistatin-related protein 3 (Homo sapiens) (UniProt O95633). Kind of experiment: compounds binding follistatin-related protein 3 – biochemical, small-molecule microarray, 635 nm fluorescence, primary screen (AID 1105).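 Also: score merges emission near 667 nm and signal to noise per printed spot across three slides.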 The note with it: FSTL3 binding, higher = more signal.
For experiment [9], the target named is Dickkopf-related protein 1 (Homo sapiens) (UniProt O94907). Kind of experiment: small molecules binding DKK1 protein – biochemical, small-molecule microarray, 635 nm fluorescence scan, primary screen (AID 1106).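 Also: score merges emission near 667 nm with signal to noise over three replicate slides.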 To be noted: higher = more signal.
Experiment [10] concerns Inhibin beta A chain (activin A). Kind of experiment: small molecules binding activin A – biochemical, small-molecule microarray, 635 nm fluorescence scan, primary screen (AID 1107).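 Also: mouse activin A protein probed at 4.33 µg/mL on printed slides; score merges bound-protein fluorescence near 667 nm with spot signal-to-noise.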 To be noted: INHBA, higher = more signal.

Calls of active or inactive are those of the source.

Sequence of Fibroblast growth factor 10 (Homo sapiens) (O15520 whole entry, looked up): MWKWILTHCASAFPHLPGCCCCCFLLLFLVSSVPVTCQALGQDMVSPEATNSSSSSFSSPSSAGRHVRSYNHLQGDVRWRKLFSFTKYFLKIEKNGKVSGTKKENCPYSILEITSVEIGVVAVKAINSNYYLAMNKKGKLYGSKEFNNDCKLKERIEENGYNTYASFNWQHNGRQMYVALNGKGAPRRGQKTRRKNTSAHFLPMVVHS
Sequence of Follistatin-related protein 3 (Homo sapiens) (O95633 whole entry, looked up): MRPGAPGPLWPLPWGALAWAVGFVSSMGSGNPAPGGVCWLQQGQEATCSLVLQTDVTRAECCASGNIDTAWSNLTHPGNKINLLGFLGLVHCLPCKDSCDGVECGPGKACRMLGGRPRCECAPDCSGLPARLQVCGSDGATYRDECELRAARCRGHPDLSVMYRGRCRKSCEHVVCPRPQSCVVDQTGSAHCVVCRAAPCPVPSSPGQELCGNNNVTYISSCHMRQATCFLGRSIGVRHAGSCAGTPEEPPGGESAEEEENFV
Sequence of Dickkopf-related protein 1 (Homo sapiens) (O94907 whole entry, looked up): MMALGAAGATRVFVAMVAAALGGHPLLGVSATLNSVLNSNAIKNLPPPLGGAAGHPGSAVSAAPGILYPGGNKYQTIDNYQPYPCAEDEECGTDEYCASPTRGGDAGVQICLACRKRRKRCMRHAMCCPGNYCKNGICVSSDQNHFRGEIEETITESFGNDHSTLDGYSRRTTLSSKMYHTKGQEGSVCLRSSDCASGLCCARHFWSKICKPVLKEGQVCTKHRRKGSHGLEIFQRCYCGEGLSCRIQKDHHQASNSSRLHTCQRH
Sequence of Epidermal growth factor receptor (Homo sapiens) (P00533 whole entry, looked up): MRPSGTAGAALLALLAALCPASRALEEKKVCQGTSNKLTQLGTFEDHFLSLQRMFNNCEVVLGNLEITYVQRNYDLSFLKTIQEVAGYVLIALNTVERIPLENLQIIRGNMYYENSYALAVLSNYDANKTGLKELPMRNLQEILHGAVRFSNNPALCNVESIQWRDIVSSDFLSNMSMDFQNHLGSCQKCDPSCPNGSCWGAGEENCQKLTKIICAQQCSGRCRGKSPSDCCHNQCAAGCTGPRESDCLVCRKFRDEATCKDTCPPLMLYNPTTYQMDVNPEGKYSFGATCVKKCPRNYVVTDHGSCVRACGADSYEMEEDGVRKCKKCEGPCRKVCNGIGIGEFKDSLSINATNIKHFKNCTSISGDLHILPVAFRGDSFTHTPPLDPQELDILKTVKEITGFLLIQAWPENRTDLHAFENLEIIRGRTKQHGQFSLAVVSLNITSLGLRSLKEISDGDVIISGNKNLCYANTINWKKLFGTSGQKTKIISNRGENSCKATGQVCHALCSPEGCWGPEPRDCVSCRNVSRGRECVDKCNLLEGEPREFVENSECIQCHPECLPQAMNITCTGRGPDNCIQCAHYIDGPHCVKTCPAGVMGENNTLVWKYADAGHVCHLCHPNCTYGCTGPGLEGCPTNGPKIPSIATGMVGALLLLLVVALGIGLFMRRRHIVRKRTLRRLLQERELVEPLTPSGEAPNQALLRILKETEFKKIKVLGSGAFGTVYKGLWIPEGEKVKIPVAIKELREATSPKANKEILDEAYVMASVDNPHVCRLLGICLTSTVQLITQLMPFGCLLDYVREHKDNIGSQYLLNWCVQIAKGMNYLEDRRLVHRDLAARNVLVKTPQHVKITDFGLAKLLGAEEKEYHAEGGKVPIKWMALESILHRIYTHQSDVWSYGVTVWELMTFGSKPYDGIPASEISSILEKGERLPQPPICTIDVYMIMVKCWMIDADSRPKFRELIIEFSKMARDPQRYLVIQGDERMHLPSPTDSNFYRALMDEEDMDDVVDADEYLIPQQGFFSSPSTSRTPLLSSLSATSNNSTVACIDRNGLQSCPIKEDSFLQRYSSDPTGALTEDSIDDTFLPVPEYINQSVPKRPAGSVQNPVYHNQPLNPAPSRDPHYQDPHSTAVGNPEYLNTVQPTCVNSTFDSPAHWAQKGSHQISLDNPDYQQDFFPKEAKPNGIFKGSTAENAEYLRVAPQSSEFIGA

As to `O=C1O[C@@H](c2ccccc2)[C@@H](c2ccccc2)N2[C@@H](c3ccccc3OCCO)[C@]3(C(=O)Nc4ccc(C#CCCO)cc43)[C@@H](C(=O)Nc3nc4ccccc4s3)[C@H]12`, the composite z-score in experiment [1] was determined as 0.757; in experiment [2], 0.74; in experiment [3] it was 0.862; in experiment [5] it was 0.828; in experiment [6] it was 1.28; in experiment [7] it was 0.528. Moreover, the composite z-score in [8] was 1.35; in [9], 0.76; in experiment [10], 0.406. In addition, in experiment [4], the z-score was -0.0337 (inactive).
On to `C=CC[C@@]12N=C(c3ccc(OCCCO)cc3)O[C@@H]1c1ccccc1N(CCS(=O)(=O)c1ccccc1)C2=O`, for which the composite z-score in experiment [1] is 1.22; in experiment [2] it was -0.183; in experiment [3], 0.269; in experiment [5], 0.397; in [6] it was 1.28; in experiment [7] it was 0.272. Moreover, the composite z-score in experiment [8] stood at 1.19; in experiment [9], 0.571; in [10], 1.23. Moreover, in experiment [4], the z-score was -2.49 (inactive).
Take `O=C1O[C@@H](c2ccccc2)[C@@H](c2ccccc2)N2[C@@H](c3ccc(O)cc3)[C@]3(C(=O)Nc4ccccc43)[C@@H](C(=O)Nc3nc4ccccc4s3)[C@H]12`: the composite z-score in experiment [1] was 1.38; in [2], -0.111; in experiment [3], 0.02; in [5], 0.488; in [6], 0.878; in [7], -0.104. For the same molecule, the results for the composite z-score in experiment [8], in [9] and in [10] were 0.415, 0.065 and 0.3, respectively. In [4], the z-score is 0.641 (inactive).
Consider `[N-]=[N+]=NCc1ccccc1C[C@@]1(C(=O)NCCN2CCOCC2)N=C(c2ccc(OCCCO)cc2)O[C@@H]1c1ccccc1N=[N+]=[N-]`, for which the composite z-score in [1] was 1.15; in [2], 0.75; in [3], 0.45; in [5], 0.778; in experiment [6], 1.08; in experiment [7] it was 0.283. Besides, the figures for the composite z-score in experiment [8], in experiment [9] and in [10] were 0.325, -0.194 and 0.822, respectively. Besides, the z-score in experiment [4] is -1.7 (inactive).
Turning to `[N-]=[N+]=Nc1ccccc1[C@@H]1OC(c2ccc(OCCCO)cc2)=N[C@]1(CCS(=O)(=O)c1ccccc1)C(=O)NCCN1CCOCC1`, the composite z-score in [1] is 1.25; in [2], 1.1; in [3], 1.2; in [5] it was 0.832; in experiment [6], 1.29; in [7], 0.652. Also, the figures for the composite z-score in [8], in experiment [9] and in experiment [10] were 0.374, -0.0291 and 1.28, respectively. In addition, the z-score in [4] was -0.582 (inactive).
For `Cc1ccc(S[C@]2(C(=O)NCC(C)C)CC(=O)N(Cc3ccccc3Cl)[C@@H]2c2ccc(CO)cc2I)cc1`, the composite z-score is 1.22 in experiment [1]; 0.117 in [2]; 0.791 in experiment [3]; -0.85 in [5]; -0.408 in [6]; -0.409 in [7]. Moreover, the composite z-score in experiment [8] was -0.615; in experiment [9] it was -0.557; in experiment [10], 0.67. In addition, the z-score in experiment [4] is -0.611 (inactive).
On to `COC(=O)C[C@H]1O[C@]2(C(=O)N(C)c3ccccc32)[C@@H](C)[C@@H]1[Si](C)(C)c1ccc(C)cc1`, for which the composite z-score is 0.486 in [1]; -0.276 in experiment [2]; -0.203 in [3]; 0.749 in [5]; 0.96 in experiment [6]; 0.41 in [7]. Moreover, the composite z-score in experiment [8] is 0.958; in experiment [9] it was 0.501; in experiment [10] it was 0.0223. For the same molecule, in experiment [4], the z-score was -0.283 (inactive).
Regarding `COc1ccc(C(O)C2C=CC3C(=O)N(Cc4ccccc4)C(=O)C3N2n2cnnc2)c2ccccc12` (stereo not given), the composite z-score is 1.83 in experiment [1]; -0.0611 in experiment [2]; 0.873 in experiment [3]; -1.12 in experiment [5]; 0.233 in [6]; -1.17 in experiment [7]. In addition, the figures for the composite z-score in [8], in [9] and in experiment [10] were 0.127, -1.45 and 0.48, respectively. Also, the z-score in experiment [4] is -0.781 (inactive).
With `CC[C@@H]1[C@H]2C3C(=O)N(CC)C(=O)C3CC(=O)[C@H]2[C@H](c2ccc(C)cc2)N1S(=O)(=O)c1ccc(C)cc1` (stereo not given in full), the composite z-score in experiment [1] is 1.11; in [2], 0.415; in experiment [3], 0.46; in [5] it was 0.894; in experiment [6], 1.27; in experiment [7] it was 0.183. Moreover, the composite z-score in experiment [8] came out at 0.955; in experiment [9], 0.0029; in [10], 0.617. In experiment [4], the z-score is 0.16 (inactive).
As for `O=C(CS)NCCCCCCNC(=O)[C@H]1C[C@H]2C(=O)N[C@@H](Cc3ccccc3)C(=O)N2[C@H]1c1cccc(OCCO)c1`, the composite z-score in experiment [1] is 1.62; in [2], -0.0581; in experiment [3], 0.232; in experiment [5], 1.51; in experiment [6], 1.25; in experiment [7] it was 1.39. For the same molecule, the figures for the composite z-score in experiment [8], in experiment [9] and in experiment [10] were 1.52, 1.34 and 0.68, respectively. In experiment [4], the z-score is 0.479 (inactive).
As to `CN1C(=O)C2C(C1=O)C1C=C(c3ccc(CO)cc3)C2C(c2cccs2)N1Cc1cccc(OC(F)(F)F)c1` (stereo not given), the composite z-score is 1.06 in experiment [1]; 0.0564 in experiment [2]; -0.137 in experiment [3]; 1.07 in [5]; 1.27 in [6]; 0.0302 in experiment [7]. Also, the results for the composite z-score in experiment [8], in experiment [9] and in experiment [10] were 1.17, 0.483 and 0.614, respectively. Also, the z-score in [4] was -0.243 (inactive).
With `CC=CC(O)C1C=CC2C(=O)N(c3ccccc3)C(=O)C2N1Nc1ccccc1` (stereo not given), the composite z-score in experiment [1] was determined as 1.37; in experiment [2], 0.864; in experiment [3], 0.882; in experiment [5], 1.11; in experiment [6], 1.29; in [7], 0.247. The composite z-score in [8] is 1.36; in [9] it was 0.239; in [10], 0.871. Also, the z-score in experiment [4] was -0.0227 (inactive).
For `O=C1c2ccccc2[C@](Cc2ccccc2I)(C(=O)NCCN2CCOCC2)[C@H](c2ccc(CO)cc2)N1Cc1ccccc1`, the composite z-score in [1] is 1.21; in [2] it was 1.05; in experiment [3] it was 0.345; in experiment [5], 0.712; in [6] it was 1.04; in experiment [7], 0.167. Moreover, the composite z-score in experiment [8] turned out to be 1.04; in [9] it was 0.352; in experiment [10], 0.59. In addition, the z-score in experiment [4] was -0.825 (inactive).
As for `C[C@]1(C(=O)NC2CC2)c2ccccc2C(=O)N(Cc2ccc(OC(F)(F)F)cc2)[C@H]1c1ccc(CO)cc1`, the composite z-score in experiment [1] is -0.419; in experiment [2] it was -0.0414; in [3], 0.755; in experiment [5], -0.326; in experiment [6] it was -0.0882; in [7] it was -0.617. The composite z-score was -0.409 in experiment [8], -0.758 in [9] and 0.781 in experiment [10]. The z-score in experiment [4] was 0.765 (inactive).
With `C=CCNC(=O)[C@H]1[C@@H]2C(=O)O[C@@H](c3ccccc3)[C@@H](c3ccccc3)N2[C@@H](c2ccccc2OCCO)[C@]12C(=O)N(C(=O)OCCOC)c1ccc(C#CC3=CCCCC3)cc12`, the composite z-score in [1] came out at 1.39; in [2], 0.683; in [3], 0.521; in [5] it was 0.996; in experiment [6] it was 1.22; in experiment [7], 0.69. The composite z-score was found to be 1.32 in experiment [8], 1.11 in experiment [9] and 1.41 in experiment [10]. Further, the z-score in experiment [4] was -1.85 (inactive).
As to `O=C1OCC=C[C@H]2OC34C=CCN(c5ccc(Cl)cc5)C(=O)[C@H]3N(CCCCCO)C(=O)[C@@H]4[C@@H]12` (stereo not given in full), the composite z-score in experiment [1] is 0.311; in [2], -0.204; in [3] it was 0.822; in experiment [5], -1.23; in experiment [6], -1.26; in experiment [7], -1.44. For the same molecule, the values for the composite z-score in experiment [8], in [9] and in experiment [10] were -1.51, -1.22 and -0.262, respectively. Further, the z-score in experiment [4] was -0.784 (inactive).
